Results published in the supplement of paper PMC10037445.
Whole data set: some 2,900 compounds, median “NF-kB SEAP reporter activity, fold change vs agonist alone” near 0.99, cut for the highest 2% near 2.6. The full list was thinned out, with the highest values kept by preference.

Legend:
RAW-Dual [1] = assay: NF-kB SEAP reporter activity, fold change vs agonist alone; higher = enhanced NF-kB activity
In short: (§1)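 RAW-Dual macrophages were seeded in DMEM at 50,000 cells/well in 384-well plates, given 50 nL of library stock by pin tool, and given a PRR agonist 1 h later. Plates were held at 37 °C, 5% CO2 for 20 hours, after which supernatant was read for IRF by QuantiLuc luminescence and for NF-κB by QuantiBlue absorbance at 620 nm. Reporter activity is expressed as fold change over wells that received agonist alone. A well was called cytotoxic when IncuCyte confluency fell below 70% of agonist controls in both mask sets.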

RAW-Dual [2] = assay: NF-kB SEAP reporter activity, fold change vs agonist alone; cytotoxicity flag (confluency mask): not cytotoxic; higher = enhanced NF-kB activity
In short: as §1

RAW-Dual [3] = assay: NF-kB SEAP reporter activity, fold change vs agonist alone; cytotoxicity flag (confluency mask): cytotoxic (confluency <70% of control); higher = enhanced NF-kB activity
In short: as §1

[4] = agonist: ODN 1826 (TLR9) 0.5 ug/mL
[5] = agonist: Pam2CSK4 (TLR2/6) 0.1 ug/mL
[6] = agonist: Pam3CSK4 (TLR2/1) 0.1 ug/mL
[7] = library stock concentration (final ~1000-fold dilution): 10 mM, cytotoxicity flag (confluency mask): not cytotoxic, agonist: Imiquimod (TLR7) […]
[8] = library stock concentration (final ~1000-fold dilution): 10 mM, cytotoxicity flag (confluency mask): not cytotoxic, agonist: MPLA (TLR4) […]
[9] = library stock concentration (final ~1000-fold dilution): 10 mM, cytotoxicity flag (confluency mask): cytotoxic (confluency <70% of control), agonist: Imiquimod (TLR7) […]
[10] = library stock concentration (final ~1000-fold dilution): 10 mM, cytotoxicity flag (confluency mask): cytotoxic (confluency <70% of control), agonist: MPLA (TLR4) […]

CCNC1(C(N)=O)CCN(c2ncnc3c2nc(-c2ccccc2Cl)n3-c2ccc(Cl)cc2)CC1.Cl
NF-kB SEAP reporter activity (RAW-Dual [1]; library stock concentration (final ~1000-fold dilution): 2 mM, cytotoxicity flag (confluency mask): not cytotoxic, agonist: Imiquimod (TLR7) […]): 0.57 | NF-kB SEAP reporter activity (RAW-Dual [1]; library stock concentration (final ~1000-fold dilution): 2 mM, cytotoxicity flag (confluency mask): not cytotoxic, agonist: MPLA (TLR4) […]): 0.847

CCNC1(C(N)=O)CCN(c2ncnc3c2nc(-c2ccccc2Cl)n3-c2ccc(Cl)cc2)CC1.Cl (library stock concentration (final ~1000-fold dilution): 2 mM)
NF-kB SEAP reporter activity (RAW-Dual [2]; agonist: LPS (TLR4) 0.1 ug/mL): 0.587 | NF-kB SEAP reporter activity (RAW-Dual [2]; [4]): 0.493 | NF-kB SEAP reporter activity (RAW-Dual [2]; [5]): 0.537 | NF-kB SEAP reporter activity (RAW-Dual [2]; [6]): 0.482

COc1ccc(-c2ccc3c(N4CCOCC4C)nc(N4CCOCC4C)nc3n2)cc1CO (stereo not given)
NF-kB SEAP reporter activity (RAW-Dual [1]; [7]): 1.11 | NF-kB SEAP reporter activity (RAW-Dual [1]; [8]): 1.53

COc1ccc(-c2ccc3c(N4CCOCC4C)nc(N4CCOCC4C)nc3n2)cc1CO (stereo not given) (library stock concentration (final ~1000-fold dilution): 10 mM)
NF-kB SEAP reporter activity (RAW-Dual [2]; agonist: LPS (TLR4) 0.1 ug/mL): 1.62 | NF-kB SEAP reporter activity (RAW-Dual [2]; [4]): 1.12 | NF-kB SEAP reporter activity (RAW-Dual [2]; [5]): 0.372 | NF-kB SEAP reporter activity (RAW-Dual [2]; [6]): 0.555

Cc1cc(O)c(-c2ccc(C(C)CN(C)C)cc2)c2c1[nH]c(=O)c1sccc12.Cl.Cl (stereo not given)
NF-kB SEAP reporter activity (RAW-Dual [1]; [9]): 1.2 | NF-kB SEAP reporter activity (RAW-Dual [1]; [10]): 1.37

Cc1cc(O)c(-c2ccc(C(C)CN(C)C)cc2)c2c1[nH]c(=O)c1sccc12.Cl.Cl (stereo not given) (library stock concentration (final ~1000-fold dilution): 10 mM)
NF-kB SEAP reporter activity (RAW-Dual [3]; agonist: LPS (TLR4) 0.1 ug/mL): 0.764 | NF-kB SEAP reporter activity (RAW-Dual [3]; [4]): 0.357 | NF-kB SEAP reporter activity (RAW-Dual [3]; [5]): 0.311 | NF-kB SEAP reporter activity (RAW-Dual [3]; [6]): 0.482

CC(N)C12CC3CC(CC(C3)C1)C2.Cl (stereo not given)
NF-kB SEAP reporter activity (RAW-Dual [1]; [8]): 1.06

CC(N)C12CC3CC(CC(C3)C1)C2.Cl (stereo not given) (library stock concentration (final ~1000-fold dilution): 10 mM)
NF-kB SEAP reporter activity (RAW-Dual [2]; agonist: LPS (TLR4) 0.1 ug/mL): 1.15 | NF-kB SEAP reporter activity (RAW-Dual [2]; [4]): 0.619 | NF-kB SEAP reporter activity (RAW-Dual [2]; [5]): 1.24 | NF-kB SEAP reporter activity (RAW-Dual [2]; [6]): 0.847

O=C(Cn1nnc(-c2ccncc2)c1-c1ccccc1)Nc1ccc(-c2ccccc2)cn1 (library stock concentration (final ~1000-fold dilution): 10 mM)
NF-kB SEAP reporter activity (RAW-Dual [2]; agonist: LPS (TLR4) 0.1 ug/mL): 1.06 | NF-kB SEAP reporter activity (RAW-Dual [2]; [4]): 0.623 | NF-kB SEAP reporter activity (RAW-Dual [2]; [5]): 0.34 | NF-kB SEAP reporter activity (RAW-Dual [2]; [6]): 0.345

O=C(Cn1nnc(-c2ccncc2)c1-c1ccccc1)Nc1ccc(-c2ccccc2)cn1
NF-kB SEAP reporter activity (RAW-Dual [1]; [7]): 0.711 | NF-kB SEAP reporter activity (RAW-Dual [1]; [8]): 0.961

Cc1noc(C)c1-c1ccc2[nH]c(=O)n3c2c1OCC3c1ccccn1 (stereo not given)
NF-kB SEAP reporter activity (RAW-Dual [1]; [7]): 1.5 | NF-kB SEAP reporter activity (RAW-Dual [1]; [8]): 2.28

Cc1noc(C)c1-c1cnc2c(-c3ccc(C(=O)O)cc3)cn(C(C)c3ccccn3)c2c1 (stereo not given)
NF-kB SEAP reporter activity (RAW-Dual [1]; [7]): 1.59 | NF-kB SEAP reporter activity (RAW-Dual [1]; [8]): 2.29

COc1cc2c(cc1-c1c(C)noc1C)ncc1[nH]c(=O)n(C(C)c3ccccn3)c12 (stereo not given)
NF-kB SEAP reporter activity (RAW-Dual [1]; [9]): 2.61 | NF-kB SEAP reporter activity (RAW-Dual [1]; [10]): 2.46
